Measurements published in PubChem BioAssay AID689 (Sanford-Burnham Center for Chemical Genomics, 2007).
About 80 (0.1%) of roughly 62,000 compounds were called active. No rule for the calls is given here. Only a sample is shown. Results with a measured potency or affinity are listed apart.

target: Ephrin type-A receptor 4 (Mus musculus) (UniProt Q03137); assay: EphA4 ligand-binding antagonists – biochemical, colorimetric, mouse EphA4, primary screen (AID 689); conditions: EphA4-AP binding to KYL peptide, pNPP A405, at 10 µM, hits give high values
Sequence (Q03137 whole entry, looked up): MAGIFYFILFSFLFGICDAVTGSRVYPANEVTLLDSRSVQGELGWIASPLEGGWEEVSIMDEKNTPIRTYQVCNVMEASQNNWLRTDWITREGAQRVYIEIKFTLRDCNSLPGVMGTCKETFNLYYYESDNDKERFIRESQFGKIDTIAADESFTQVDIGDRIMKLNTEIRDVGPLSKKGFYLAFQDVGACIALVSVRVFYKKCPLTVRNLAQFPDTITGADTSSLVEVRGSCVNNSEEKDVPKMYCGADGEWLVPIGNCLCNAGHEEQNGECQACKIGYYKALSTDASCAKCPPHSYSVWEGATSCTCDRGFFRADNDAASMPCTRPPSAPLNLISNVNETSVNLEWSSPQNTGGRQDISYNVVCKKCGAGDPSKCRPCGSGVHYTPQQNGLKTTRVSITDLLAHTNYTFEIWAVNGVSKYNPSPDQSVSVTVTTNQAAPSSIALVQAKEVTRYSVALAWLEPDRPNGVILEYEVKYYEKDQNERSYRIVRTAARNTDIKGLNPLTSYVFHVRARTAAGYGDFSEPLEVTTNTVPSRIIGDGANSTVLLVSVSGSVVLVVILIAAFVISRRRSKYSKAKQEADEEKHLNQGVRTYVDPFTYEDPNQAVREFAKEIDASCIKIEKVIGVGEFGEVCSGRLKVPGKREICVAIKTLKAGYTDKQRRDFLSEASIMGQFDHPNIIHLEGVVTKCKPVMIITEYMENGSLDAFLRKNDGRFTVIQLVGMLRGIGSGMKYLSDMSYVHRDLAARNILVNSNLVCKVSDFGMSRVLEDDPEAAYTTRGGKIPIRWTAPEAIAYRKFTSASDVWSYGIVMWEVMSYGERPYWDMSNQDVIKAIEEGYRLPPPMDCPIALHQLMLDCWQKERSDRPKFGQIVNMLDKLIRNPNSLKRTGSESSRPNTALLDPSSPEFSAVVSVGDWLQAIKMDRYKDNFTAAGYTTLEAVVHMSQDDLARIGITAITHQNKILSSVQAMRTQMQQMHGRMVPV

inhibition, inactive:
O=C(c1ccccc1[N+](=O)[O-])N1CCN(C/C=C/c2ccccc2)CC1 -10.3% [this sample at 5 µg/mL], CCOc1cc(/C=C2/SC(=S)N(CC)C2=O)ccc1OCc1ccccc1Cl 5% [this sample at 5 µg/mL], Cn1c2ccc(Cl)cc2c2nc3ccccc3nc21 -1.5%, CCn1c2ccccc2c2nc3ccccc3nc21 40.1%, Cc1cc(NC(=O)CSc2nnc(C3COc4ccccc4O3)o2)no1 (stereo not drawn) -5.5%, N#CC1=C(N)C(C#N)(C#N)C(c2cccnc2)C2CCCC=C12 (stereo not drawn) -10%, COC(=O)CN1C(=O)/C(=C\C=C\c2ccccc2)SC1=S 7.7% [this sample at 5 µg/mL], O=C1/C(=C/C=C/c2ccccc2)SC(=S)N1c1cccc(C(F)(F)F)c1 3.3% [this sample at 5 µg/mL], CCCN1C(=O)/C(=C/c2c(NCCCOC(C)C)nc3c(C)cccn3c2=O)SC1=S 38.4%, CCOCCCNc1nc2c(C)cccn2c(=O)c1/C=C1\SC(=S)N(CC(C)C)C1=O -4.7%, COc1ccc(/C=C/C(=O)CC(=O)C(Cl)(Cl)Cl)cc1 5.9% [this sample at 5 µg/mL], Cc1nnc(NC(=O)c2sc3nc(-c4cccs4)cc(C(F)(F)F)c3c2N)s1 3.5%, Cc1c(C(=O)Nc2nccs2)sc2nc(-c3cccs3)cc(C(F)(F)F)c12 33%, CC(=O)c1cccc(NS(=O)(=O)c2cc(OCC(N)=O)c(C)cc2Cl)c1 -4%, CCOC(=O)C1=C(C)N(CCOC)C(=O)/C1=C\c1sccc1C -1.6% [this sample at 5 µg/mL], Cc1cc(OCC(=O)O/N=C(\N)Cc2cccs2)ccc1Br -4.6%, CCSc1nnc(NC(=O)C(C)C)s1 -5.3%, CCSc1nnc(NC(=O)C(CC)(C(F)(F)F)C(F)(F)F)s1 -7.4%, Clc1ccc(CN2CCN(/N=C/c3ccc(Cl)c(Cl)c3)CC2)cc1 6% [this sample at 5 µg/mL], Cn1nnnc1SCC(=O)c1ccco1 23.3%, Cc1ccc2nc(CSc3nc(C)cc(C)c3C#N)[nH]c2c1 5.6%, Cc1ccc(NC2=Nc3ccccc3N3C2=Nc2c(c(C)nn2-c2ccccc2)C3c2ccc(O)c(O)c2)cc1 (stereo not drawn) 27.8%, Cc1ccc(N2C(=O)c3n[nH]c(C)c3C2c2cccnc2)cc1 (stereo not drawn) -11.4%, Cc1nn(-c2ccccc2)c2c1C(c1ccc(O)c(O)c1)N1C(=N2)C(Nc2ccccc2)=Nc2ccccc21 (stereo not drawn) 23.4%, Cc1cccc(NC2=Nc3ccccc3N3C2=Nc2c(c(C)nn2-c2ccccc2)C3c2ccc(O)c(O)c2)c1 (stereo not drawn) 37%, CCCOc1nc2c(c(=O)n(C)c(=O)n2C)n1CCC -3.5%, CC(=O)c1c(C)n(-c2ccccc2)c2ccc(OCC(O)CN3CCOCC3)cc12 (stereo not drawn) -25.3%, Cn1c(=O)n(C)c2cc(S(=O)(=O)NCc3ccco3)ccc21 -8%, N#CC(c1ccc(O)cc1)N1CCCCC1 (stereo not drawn) 0.9%, Cc1ccc(NC(=O)N2CCC(C(=O)NCC(C)C)CC2)cc1 -0.8%, CC(C)OCCCNC(=O)C1CCC(=O)N1C(C)C (stereo not drawn) -3.7%, CCc1ccc(S(=O)(=O)Nc2cc(Br)c(O)c3ccccc23)cc1 2.2% [this sample at 5 µg/mL], COc1ccc(S(=O)(=O)Nc2ccc(NS(=O)(=O)c3ccc(OC)cc3)c3ccccc23)cc1 -1.5% [this sample at 5 µg/mL], Cc1ccc(S(=O)(=O)Oc2cccc(N3C(=O)C4CC=CCC4C3=O)c2)cc1 (stereo not drawn) -10.4%, CCN(CC(=O)Nc1ccc2c(c1)OCCO2)c1ccc(S(=O)(=O)N2CCOCC2)cn1 -6.5%, O=C(Cc1cccs1)N1CCN(c2cccc(Cl)c2)CC1 11.4% [this sample at 5 µg/mL], COc1ccc(C2CC(=O)N3CN(c4ccccc4F)CSC3=C2C#N)cc1OC (stereo not drawn) -4.9%, COc1cccc(C2CC(=O)N3CN(c4ccccc4F)CSC3=C2C#N)c1 (stereo not drawn) 12.3%, CCOC(=O)c1c(NC(=S)Nc2ccccc2)sc2c1CCCCC2 1.6%, CCOC(=O)c1c(NC(=S)Nc2ccccc2)sc2c1CCN(CC)C2 0.4%, Cc1ccc2[nH]c(=O)c(CN(CCCN3CCOCC3)C(=O)NC3CCCCC3)cc2c1 -12%, COc1ccccc1Cc1noc(C(C)(C)NC(=O)c2ccccc2)n1 9%, CN(C)CCCNC(=O)CC(c1ccc(F)cc1)c1ccco1 (stereo not drawn) -15.3%, CCOC(=O)C1=C(c2ccccc2)N=c2s/c(=C\c3ccc(O)c(OC)c3)c(=O)n2C1c1ccc(OC)cc1 (stereo not drawn) 7.7% [this sample at 5 µg/mL], CCOC(=O)C1=C(c2ccccc2)N=c2s/c(=C\c3ccc(O)cc3)c(=O)n2C1c1cccs1 (stereo not drawn) 23.9%, O=C(O)CCC(=O)NCCn1c(-c2ccccc2)csc1=Nc1ccccc1 -2.4%, O=C1/C(=C\c2cccnc2)SC(=S)N1C1CCS(=O)(=O)C1 (stereo not drawn) 1.1%, CCOc1ccc(-c2nn(-c3ccccc3)cc2/C=C2\SC(=S)N(CCOC)C2=O)cc1 24.2% [this sample at 5 µg/mL], Nc1ccc(N(c2ccccc2)c2ccc(N)cc2)cc1 5.1%, CCN(Cc1ccccc1)C(=O)c1ccc([N+](=O)[O-])cc1 1.5% [this sample at 5 µg/mL], CCOc1ccc(S(=O)(=O)N(CC(=O)Nc2ccccc2C)c2ccc(C)cc2)cc1 2% [this sample at 5 µg/mL], Cc1cccc2sc(NC(=O)c3ccc(Cl)s3)nc12 -3.3%, Cc1cccc2sc(NC(=O)c3ccccc3C(=O)O)nc12 -11.2% [this sample at 5 µg/mL]
